Screening results deposited in PubChem by National Center for Advancing Translational Sciences (NCATS).
D2 ag-1: Beta-Arrestin HTS for Positive Allosteric Modulators of the Human D2 Dopamine Receptor: Agonists; D(2) dopamine receptor (Homo sapiens), P14416; 0.084% of 360,000 active; activation, % (concentration not given with the values); AID 624465, 2012; DiscoveRx PathHunter D2 beta-arrestin, luminescence, 90 min; 100% = 57 uM dopamine signal; in the data active = activation above about 40%
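Agonist mode: compounds alone added to overnight-plated D2 PathHunter cells for 90 min at 37 C, with 57 uM final dopamine (EC100) defining full response. Beta-arrestin recruitment detected by chemiluminescent reagent, read after 1 h at ambient temperature.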
D2 PAM-1: HTS Assay for Positive Allosteric Modulators of the Human D2 Dopamine Receptor: Primary Screen for Potentiators; HEK293 T-REx D2, calcium flux, EC20 dopamine potentiation; potentiation, % at 10 µM; 0.34% of 340,000 active; AID 485347, 2010;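 active = potentiation over 3 SD above the plate norm, cut at about 30% in these data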; note: 0% is about no effect
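Primary screen. Calcium kinetics in induced HEK293 T-REx D2 cells: compound pre-addition 180 s, EC20 dopamine, 180 s more.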
D2 PAM-2: Beta-Arrestin HTS for Positive Allosteric Modulators of the Human D2 Dopamine Receptor: Potentiators. potentiation, % (concentration not given with the values). DiscoveRx D2 beta-arrestin cells, luminescence, 90 min; 100% = 57 uM dopamine signal. 0.23% of 360,000 active. AID 624464, 2012. D(2) dopamine receptor (Homo sapiens), P14416; in the data active = potentiation above about 50%
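PathHunter D2 cells, attached overnight at 37 deg C, received compound in DMSO plus dopamine at EC20 (50 nM final) for 90 min at 37 deg C. Beta-arrestin recruitment was read as luminescence after 1 h with detection reagent at ambient temperature.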
D2 ag-2: HTS Assay for Allosteric Agonists of the Human D2 Dopamine Receptor: Primary Screen for Agonists; D(2) dopamine receptor (Homo sapiens), P14416; HEK293 T-REx D2 cells, calcium flux agonist mode; activation, % at 2 µM; 0.53% of 340,000 active; AID 485358, 2010;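 active = activation over 3 SD above normal in the single-dose calcium agonist read, cut at about 30% in these data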; note: 0% is about no effect
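Calcium-flux readout, 1 cycle/sec over 180 s following compound pin transfer, in inducible HEK293 Trex D2 cells (force-coupled); dopamine controls included. Positive calcium responses during this window marked compounds as potential agonists.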
D2 antagonist: HTS Assay for Allosteric Antagonists of the Human D2 Dopamine Receptor: Primary Screen for Antagonists; HEK293 TREx D2 cells, calcium flux, dopamine EC80; AID 485344, 2010; D(2) dopamine receptor (Homo sapiens), P14416; 2% of 340,000 active; inhibition, % at 10 µM; in the data active = inhibition above about 30%; inactive = below that, where a call was filed; note: 0% is about no effect
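Measurement of antagonist activity uses fluorescent calcium dye in inducible HEK293 T-REx D2 cells: 10 s baseline, compound addition with 180 s read, EC80 dopamine addition with a further 180 s read.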
B2AR arrestin: qHTS assay of beta-arrestin-biased ligands of beta2-adrenergic receptor. Potency, µM (top dose mostly 46.1 µM), for the others: at the top dose activation, most hits filed as activators. 0.02% of 330,000 active. AID 492947, 2010. Beta-2 adrenergic receptor (Homo sapiens), P07550. beta-arrestin recruitment to beta2AR, cell-based reporter; active = well fitted activation curve with a large enough effect;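 note: potency is the fitted concentration of half-maximal effect; 0% = DMSO controls and full agonism = EC100 isoproterenol or metaproterenol; nearly all actives have a fitted effect of over 65% in size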
Target sequence (P07550 whole entry, looked up): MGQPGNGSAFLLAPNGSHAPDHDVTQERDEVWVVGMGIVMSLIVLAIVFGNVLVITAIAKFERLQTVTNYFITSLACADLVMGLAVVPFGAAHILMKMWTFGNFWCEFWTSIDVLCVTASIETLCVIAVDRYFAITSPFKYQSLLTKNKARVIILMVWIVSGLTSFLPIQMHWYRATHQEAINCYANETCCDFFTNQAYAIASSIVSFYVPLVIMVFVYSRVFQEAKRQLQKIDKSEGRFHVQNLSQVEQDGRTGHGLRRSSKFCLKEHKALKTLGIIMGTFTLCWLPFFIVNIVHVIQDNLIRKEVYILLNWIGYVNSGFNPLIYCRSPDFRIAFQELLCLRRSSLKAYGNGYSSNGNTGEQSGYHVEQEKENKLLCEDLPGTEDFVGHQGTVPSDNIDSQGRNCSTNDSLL
Starred values were filed as active, the others as inactive; · = no result shown. In the library only some 2.4% were active in any assay of this set; here they are far more common.

SMILES	D2 ag-1	D2 PAM-1	D2 PAM-2	D2 ag-2	D2 antagonist	B2AR arrestin
CC(C)=CCN1CCN(CCC2=C(C)CCCC2(C)C)CC1CCO (centres undefined)	-3	-17	-5	0	61*	0%
Cc1sc2ncnc(NCC3(N4CCOCC4)CCCCC3)c2c1C	-2	30*	-3	1	2	0%
O=C(Nc1cccc(S(=O)(=O)N2CCOCC2)c1)c1ccc(Cl)nc1	6	·	12	·	·	0%
O=C(O)CCSc1nnc(COc2ccc([N+](=O)[O-])cc2)n1-c1ccccc1	3	4	-17	0	-9	-1%
Cc1ncoc1C(=O)N1CCCC(C(=O)Nc2cccc(-c3ccc(F)cc3)c2)C1 (centres undefined)	1	-4	-28	0	12	0%
C=CCN(C)CC/C=C1\c2ccccc2CSc2ccccc21	-2	-23	-32	1	68*	0%
COc1ccc(NC(=O)Cc2c(C(=O)O)n(C)c3ccccc23)cc1OC	-5	32*	-1	0	2	0%
O=C(O)c1ccc2c(c1)C(=O)N([C@H](Cc1ccc([N+](=O)[O-])cc1)C(=O)O)C2=O	·	·	·	·	·	0%
O=C1[C@@H]2CSCN2C(=O)CN1CCc1cccc(F)c1	1	9	-8	0	-7	0%
Cc1ccc(C)c(NS(=O)(=O)c2ccc(OCC(=O)N3CCOCC3)cc2)c1	-4	-3	-8	0	32*	0%
CCOC(=O)C1CCCN(Cc2ccc(OC)c(OCc3ccccc3)c2)C1 (centres undefined)	-5	-21	-3	-1	45*	-1%
CN(C)CC/C=C1/c2ccccc2COc2ccccc21	·	-25	·	0	21	0%
COC(=O)c1cccc(NC(=S)NCCC2=CCCCC2)c1	2	10	-33	1	0	1%
COc1cc(C2CC(=O)Oc3c(C(CCN4CCCC(C)C4)c4ccc(N(C)C)cc4)c(OC)cc(OC)c32)cc(OC)c1OC (centres undefined)	1	-18	-24	0	44*	0%
O=C(NCCNC(=O)c1ccc(-c2cccc(Cl)c2)o1)c1cnccn1	2	·	-14	·	·	·
COc1ccc(C2=Nn3c(C)nnc3SC2)cc1	-3	7	-6	1	-1	0%
Cc1ccc(CN2CCN(Cc3cccc4c3OCO4)CC2CCO)cc1 (centres undefined)	-1	-19	-13	0	88*	-2%
COc1ccc(N2CCN(c3ccc4nnc(CCC(=O)Nc5ccc(C)cc5)n4n3)CC2)cc1	-5	8	-8	0	34*	0%
CC(NC(=O)Cn1cnnn1)c1cccc(C(F)(F)F)c1 (centres undefined)	1	38*	-4	-2	-18	-1%
CCc1ccc(N(C(=O)CCC(=O)Nc2cc(C)on2)C(C(=O)NC2CCCC2)c2ccco2)cc1 (centres undefined)	-5	11	-16	-1	33*	0%
Nn1c(SCC(=O)Nc2ccc(F)cc2F)nnc1C1CCCCC1	0	8	-1	-2	-3	0%
COc1ccc(CCNCC(=O)Nc2c(C)cc(C)cc2C)cc1OC	6	8	-3	-1	45*	1%
CC(Nc1nc(-c2ccc(F)cc2)cs1)c1nc2cc(C(F)(F)F)ccc2n1CCCO (centres undefined)	-4	·	-3	·	·	·
COc1ccc(Cn2c(O)c(C=Nc3ccccc3C(=O)O)c3ccccc3c2=O)cc1	5	4	5	0	32*	-1%
O=C(Nc1ccc2c(c1)OCO2)c1cc(C2CCCN(C(=O)CCCc3ccccc3)C2)on1 (centres undefined)	11	·	-7	·	·	·
SMILES	D2 ag-1	D2 PAM-1	D2 PAM-2	D2 ag-2	D2 antagonist	B2AR arrestin
Cc1c(CC(=O)NC(C)C)c(=O)oc2cc3c(cc12)CCC(C)(C)O3	6	8	-9	-1	3	4%
Cn1nc(C(F)(F)F)c(-c2ccccc2)c1NC(=O)c1ccco1	-4	1	-17	0	-8	0%
Cc1cc(C)c2c(=O)n(CC(=O)Nc3cccc(Cl)c3C)sc2n1	-3	18	-13	12	-18	-1%
CCOC(=O)N1CCN(S(=O)(=O)CCNC(=O)c2cccc(OC)c2)CC1	0	12	-4	0	11	0%
O=C(NC(=S)NCc1ccccc1)c1ccccc1	1	9	-8	-1	36*	0%
Cc1cccc(N2CCN(C(=O)c3cccc(NC4=NC5CS(=O)(=O)CC5S4)c3)CC2)c1C (centres undefined)	-3	17	-5	1	-1	0%
Cc1ccc2oc(-c3ccc(NC(=O)c4ccncc4)cc3O)nc2c1	1	2	-4	0	1	-1%
Cc1ccc(OC(=O)c2cccnc2)cc1	1	-6	0	0	-5	0%
O=C(OCc1ccccc1)C1=[N+]([O-])OC(C(=O)OCc2ccccc2)C1c1c[nH]c2ccccc12 (centres undefined)	6	2	63*	-1	-11	-1%
Cc1ccc(/C(=N/Nc2ncnc3ccccc23)C(=O)O)cc1	-5	5	-8	0	23	11µM*
CN(C)S(=O)(=O)c1cc(NC(=O)CNCc2ccc(F)cc2)ccc1Cl	1	-26	-26	0	44*	0%
O=C(COC(=O)c1cnccn1)NC(=O)c1ccccc1	2	0	4	0	0	-1%
CCN(CC)CCn1c(NC(=O)c2ccc(C(F)(F)F)cc2)nc2ccccc21	-4	-31	-26	-1	88*	0%
COc1cccc(NC(=O)NC2CCN(Cc3nnnn3Cc3ccc4c(c3)OCO4)CC2)c1	-5	-20	-8	0	14	0%
Cc1ccc(OCC(=O)Nc2ccc3c(c2)C(=O)N(CCC(=O)O)C3=O)cc1	-2	10	0	1	-14	0%
COC(=O)Cn1c(=NC(=O)c2nc3ccccc3s2)sc2cc(S(C)(=O)=O)ccc21	·	-7	·	8	24	0%
Cc1nc2sccn2c(=O)c1CCN1CCC(=C(c2ccccc2)c2ccc(F)cc2)CC1	·	-25	·	2	73*	0%
CN(C(=O)COC(=O)C1=COCCO1)C1(C#N)CCCCC1	3	8	-16	0	4	0%
O=C(Cn1cccc1C(=O)c1ccccc1)NCCCN1CCOCC1	-1	-6	-21	1	4	0%
CC(NC(=O)c1cccs1)C(c1cccs1)N1CCN(c2ccccc2)CC1 (centres undefined)	0	55*	-4	0	7	0%
Oc1ccc(N2CCN(c3ncnc4sc5c(c34)CCC5)CC2)cc1	11	4	68*	0	-9	0%
